Experimental data taken from PubChem BioAssay (EPA / NIEHS).
Active and inactive are the calls of the source. The calls were made as follows: active = hit-call score of the fitted dose curve at least 0.9, where 1 is the maximum; inactive = score below 0.9.

Each compound was assayed on Epidermal growth factor receptor (EGFR), EGFR (gene 1956) (assay: BSK_hDFCGF_EGFR: BioMAP Diversity Plus: hDFCGF Assay for Epidermal growth factor receptor (EGFR) Biomarker Activity (AID 2283057)). Conditions: primary human foreskin fibroblasts; actives raise or lower the signal.
Method: BSK_hDFCGF is a cell-based, multiplexed-readout assay that uses foreskin fibroblast, a human skin primary cell, with measurements taken at 24 hours after chemical dosing in a 96-well plate.BSK_hDFCGF_EGFR is an assay component measured in the BSK_hDFCGF assay. It measures EGFR antibody related to regulation of gene expression using ELISA technology.Data from the assay component BSK_hDFCGF_EGFR was analyzed into 1 assay endpoint. This assay endpoint, BSK_hDFCGF_EGFR, was analyzed with bidirectional fitting relative to DMSO as the negative control and baseline of activity. Using a type of binding reporter, gain or loss-of-signal activity can be used to understand changes in the signaling as they relate to the gene EGFR. Furthermore, this assay endpoint can be referred to as a primary readout, because this assay has produced multiple assay endpoints where this one serves a signaling function. To generalize the intended target to other relatable targets, this assay endpoint is annotated to the kinase intended target family, where the subfamily is receptor tyrosine kinase.
The levels of cell surface (or secreted, indicated by the prefix "s") biomarker endpoints were measured by ELISA. Overt cytotoxicity to cells in confluent adherent cultures (all systems other than the BT system) was assessed by measuring total protein levels using sulforhodamine B (SRB) staining in parallel cultures at the time of biomarker measurements, indicated as SRB endpoints. For proliferation assays for adherent cell types, individual cell types are cultured at sub-confluence and relative cell numbers quantified by SRB staining at time points optimized for each system (48 h: 3C and CASM3C systems; 72 h: BT and HDF3CGF systems; 96 h: SAg system). SRB was performed by staining cells with 0.1% SRB after fixation with 10% TCA and reading wells at 560 nm.Viability and proliferation of PBMC (T cells) was quantified by Alamar Blue reduction for the SAg and BT systems. For PBMC viability (referred to as PBMC Cytotoxicity within the assay endpoint names), cells were plated (75,000/well in a 96-well plate) and then chemical samples added for 1 h before addition of activators, SEB and TSST-1 (20 ng/mL final concentration each). Cells were incubated for 90 h. Then, Alamar Blue (20 uL/well) (Invitrogen, Cat DAL1100) was added for 6 h, and the plates were read with a fluorescence microplate reader at 546/580 nm (excitation/emission). For PBMC proliferation, cells were plated and activated as above but incubated for only 16 h prior to addition of Alamar Blue. Plates were read after 6 h.

Row | SMILES | outcome | AC50
1 | O=C1CCCCCCCCCCCCCCO1 | inactive | –
2 | CCCCC(CC)COC(=O)/C=C\C(=O)OCC(CC)CCCC (stereo not given) | inactive | –
3 | Cc1ccc(O)c(C(C)(C)C)c1 | inactive | –
4 | C#C[C@]1(O)CC[C@H]2[C@@H]3CCC4=Cc5oncc5C[C@]4(C)[C@H]3CC[C@@]21C | inactive | –
5 | C=C[Si](OCC)(OCC)OCC | inactive | –
6 | CNC[C@H](O)c1cccc(O)c1 | inactive | –
7 | CC1COc2ccccc2N1C(=O)C(Cl)Cl (stereo not given) | inactive | –
8 | CC(=O)/C=C/C1=C(C)CCCC1(C)C | inactive | –
9 | c1ccc2c(c1)c1cccc3ccc4cccc2c4c31 | inactive | –
10 | C=C(C)C(=O)O[C@H]1C[C@@H]2CC[C@@]1(C)C2(C)C | – | 29.4 µM (active)
11 | OC1OC[C@@H](O)[C@H](O)[C@H]1O (stereo not given in full) | inactive | –
12 | O=C(O)c1ccc([N+](=O)[O-])cc1 | inactive | –
13 | O=[N+]([O-])c1cc(C(F)(F)F)ccc1Cl | inactive | –
14 | Cc1ccc2n[nH]nc2c1 | inactive | –
15 | CCCCCCCCC=O | inactive | –
16 | CCCCCCCCCC=O | inactive | –
17 | CCCCC/C=C/C=C/C=O | inactive | –
18 | CCCCCCCCCCCCCCCCCC(=O)OCC(CC)CCCC (stereo not given) | inactive | –
19 | COc1cc(C=O)ccc1OC(=O)C(C)C | inactive | –
20 | CCCCC(CC)COCCC#N (stereo not given) | inactive | –

Row | SMILES | outcome | AC50
21 | O=C(O)C[C@H](O)C[C@H](O)/C=C/c1c(C2CC2)nc2ccccc2c1-c1ccc(F)cc1 | inactive | –
22 | c1ccc2sc(SN(C3CCCCC3)C3CCCCC3)nc2c1 | inactive | –
23 | C[C@H]1C[C@@H]2[C@H]([C@@H](O)C[C@@]3(C)[C@H]2CC[C@]3(O)C(=O)CO)[C@@]2(C)C=CC(=O)C=C12 | inactive | –
24 | CCn1c2ccccc2c2cc(N)ccc21 | inactive | –
25 | OC[C@H]1O[C@H](O[C@]2(CCl)O[C@H](CCl)[C@@H](O)[C@@H]2O)[C@H](O)[C@@H](O)[C@H]1Cl | inactive | –
26 | CC(=O)O[C@]1(C(C)=O)CC[C@H]2[C@@H]3C[C@H](C)C4=CC(=O)CC[C@]4(C)[C@H]3CC[C@@]21C | inactive | –
27 | O=P(c1ccccc1)(c1ccccc1)c1ccccc1 | inactive | –
28 | N#Cc1ccc(CC(=NNC(=O)Nc2ccc(OC(F)(F)F)cc2)c2cccc(C(F)(F)F)c2)cc1 | inactive | –
29 | CC(=O)[C@H]1CC[C@H]2[C@@H]3CC=C4C[C@@H](O)CC[C@]4(C)[C@H]3CC[C@]12C | inactive | –
30 | CN(CCOc1ccc(CC2SC(=O)NC2=O)cc1)c1ccccn1 (stereo not given) | inactive | –
31 | CCc1c(C)cc(N)c(CC)c1N | inactive | –
32 | CC(C)c1ccc(C(C)C)cc1 | inactive | –
33 | NCCNCCN | inactive | –
34 | Cc1cc(C2(c3cc(C)c(O)cc3C)OS(=O)(=O)c3ccccc32)c(C)cc1O | inactive | –
35 | O=C=NC1CCC(CC2CCC(N=C=O)CC2)CC1 (stereo not given) | inactive | –
36 | CC(C)Oc1ccccc1O | inactive | –
37 | Cc1ccc(Nc2ccc(O)c3c2C(=O)c2ccccc2C3=O)cc1 | inactive | –
38 | CC(=O)Nc1ccccc1O | inactive | –
39 | O=C(O)c1cn(C2CC2)c2cc(N3CCNCC3)c(F)cc2c1=O | inactive | –
40 | CC(=O)OCCC(C)CC(C)(C)C (stereo not given) | inactive | –
